Biological target: Bifunctional epoxide hydrolase 2 (Homo sapiens) (UniProt P34913)
Experiment: sEH inhibitor concentration-response potency, dose response, biochemical, human sEH, fluorescence, Infinite200 (AID 1026)
Settings: recombinant human sEH, fluorogenic substrate, at 0.2 µM, stronger effect = higher value; call rule not given here

Bifunctional epoxide hydrolase 2 (Homo sapiens), sequence (P34913 whole entry, looked up): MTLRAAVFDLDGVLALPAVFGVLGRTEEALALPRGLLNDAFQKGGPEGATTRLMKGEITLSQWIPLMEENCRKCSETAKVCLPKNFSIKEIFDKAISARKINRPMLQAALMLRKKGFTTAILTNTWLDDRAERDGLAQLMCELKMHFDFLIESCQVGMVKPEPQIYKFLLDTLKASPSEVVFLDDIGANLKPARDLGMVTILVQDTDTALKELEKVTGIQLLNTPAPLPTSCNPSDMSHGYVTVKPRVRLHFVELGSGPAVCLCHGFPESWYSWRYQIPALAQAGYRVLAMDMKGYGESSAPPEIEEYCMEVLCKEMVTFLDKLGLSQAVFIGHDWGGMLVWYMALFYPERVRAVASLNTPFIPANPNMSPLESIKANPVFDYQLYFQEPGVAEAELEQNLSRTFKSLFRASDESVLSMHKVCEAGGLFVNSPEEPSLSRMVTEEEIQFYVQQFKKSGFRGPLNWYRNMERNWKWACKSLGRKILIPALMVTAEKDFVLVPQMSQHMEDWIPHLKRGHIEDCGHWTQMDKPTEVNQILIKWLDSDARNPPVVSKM

inhibition, inactive:
COc1ccc(CNC(=O)/C=C/c2cc3c(cc2Br)OCO3)cc1 58.5%, COc1ccc(CCNC(=O)c2ccc3c(c2)NC(=O)C(N2CCOCC2)S3)cc1OC (centres undefined) 49.2%, O=C(N/N=C/c1cccc(O)c1)c1csc2ccccc12 54.3%, COc1ccc(/C=N/NC(=O)c2ccc(COc3ccccc3Cl)o2)cc1 55.4%, O=C(Nc1ccc2c(c1)nc1n2CCN(C2CCCCC2)C1)NC1CCCCC1 72.7%, Cc1ccc(NC(=O)NCCCc2ccccc2)cc1 48.7%, O=C(NCc1ccc2c(c1)OCO2)C1CCC(CNS(=O)(=O)c2cccc3nsnc23)CC1 (centres undefined) 59.7%, C=CCN1C(=O)CSc2ccc(C(=O)NCCC3=CCCCC3)cc21 55.8%, O=C(NC12CC3CC(CC(C3)C1)C2)N1CCC(O)(c2ccc3c(c2)OCO3)CC1 46%, O=C(NCc1ccc2c(c1)OCO2)C1CCN(c2ccc(S(=O)(=O)N3CCCC3)cc2)CC1 52.2%, O=C(NC12CC3CC(CC(C3)C1)C2)N1CC2Cc3cccc(=O)n3C(C2)C1 (centres undefined) 54.2%, CCc1c(C)nc2ncnn2c1N1CCC(C(=O)Nc2ccc(C)cc2)CC1 44.3%, COCCNC(=O)CN1CCC(NC(=O)Nc2ccc(C(F)(F)F)cc2)CC1 54.7%, CCn1c(C(=O)N2CCCC(C(=O)NCCCc3ccccc3)C2)cc2sccc21 (centres undefined) 65.6%, CC(Cc1cccs1)NC(=O)Nc1ccc(Cl)cc1 (centres undefined) 60.6%, CCOc1ccc(NC(=O)NCCCSC2CCCCC2)cc1 54.6%, Cc1ccc(CCNC(=O)C2CCCN(S(=O)(=O)c3cccc4nsnc34)C2)cc1 (centres undefined) -5.2%, O=C(NC1CCCCC1)N1CCCC(c2nc(-c3cccs3)no2)C1 (centres undefined) 65.8%, CS(=O)(=O)N(Cc1ccc(C(=O)NCCSCc2ccco2)cc1)c1ccccc1 53.6%, CCCOc1cccc(/C=N/NC(=O)c2csc(C)c2C)c1 49.7%, CCc1ccc(NC(=O)Nc2ccc3c(c2)N(C)C(=O)CS3)cc1 61.2%, O=C(Nc1ccc2c(c1)nc1n2CCN(Cc2ccccc2)C1)NC1CCCCC1 58.4%, CC(Cc1cccs1)NC(=O)Nc1ccc(Cl)c(Cl)c1 (centres undefined) 65.5%, CC(Cc1cccs1)NC(=O)NC1CCCCC1 (centres undefined) 57.2%, Cc1ccc(S(=O)(=O)N2CCCC(C(=O)NCCC3=CCCCC3)C2)cc1 (centres undefined) 35.1%, Cc1noc(C)c1COc1cccc(C(=O)NCc2ccccc2Cl)c1 52.4%, CSc1cccc(NC(=O)Nc2ccc(Cl)cc2)c1 59.3%, CCN(CCNC(=O)Nc1ccc(Cl)cc1)c1ccccc1 39.1%, O=C(NCCC1=CCCCC1)c1ccc(F)c(S(=O)(=O)N2CCOCC2)c1 60.6%, Cc1oc(-c2ccccc2F)nc1CN1CCC(C(=O)NCCC2=CCCCC2)CC1 56.5%, Cc1ccccc1CSCCNC(=O)CCSc1ccccc1 44.2%, O=C(COC(=O)c1ccc(S(=O)(=O)NCc2ccco2)cc1)NC1CCCCCC1 62.6%, O=C(NCC1CCCC(CNC(=O)N2CCc3ccccc32)C1)N1CCc2ccccc21 (centres undefined) 60.4%, CC(c1ccccc1)N1CCn2c(nc3cc(NC(=O)NC4CCCCC4)ccc32)C1 (centres undefined) 70.1%, CC(C)c1ccc(NC(=O)N2CCC(c3nc4ccccc4o3)CC2)cc1 66.3%, O=C(Cc1ccc(Cl)cc1)Nc1ccc(N2CCN(C(=O)c3ccco3)CC2)c(Cl)c1 64.8%, CC(C)(C)c1ccc(C(=O)N2CCC(C(=O)NCCC3=CCCCC3)CC2)cc1 38%, O=C(NCCC1=CCCCC1)C1CCN(c2nc3ccccc3o2)CC1 45.6%, CC(=O)NC(=S)Nc1ccc(NC(=O)COc2ccc(Cl)cc2Cl)cc1 44.2%

— PubChem BioAssay AID1026 (Columbia University Molecular Screening Center, 2008)
